Drawing on PubChem BioAssay AID651717 (Broad Institute, 2012), this text covers max activity for 60 molecules.

The campaign covered roughly 1,200 compounds. About 950 (79%) were called active. The set was probably picked from earlier hits. The list is a sample of the results. Measured potencies and affinities stand elsewhere. Values without a mark were called inactive.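 How the source made its calls: active means signal rises and fitted curve reaches 40% activity at or below the top valid tested dose, in every replicate test; inconclusive means replicate tests give mixed calls; inactive means the rest, including activity in the opposite direction.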

This experiment in a line: compounds raising Bmi1 reporter signal – mouse embryonic stem cells, luciferase, cherry-pick, esBAF inhibitor project, dose response (AID 651717).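 Further: luciferase knocked into Bmi1 locus with EF-1a renilla as cell number control; rising ratio signals esBAF inhibition which derepresses Bmi1.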 The note with it: mESC Bmi1-luciferase reporter, firefly/renilla ratio, 24 h, hits give high values; at 35 µM unless noted. (In general: Reporter assays use an easily measured gene product as a stand-in for the process of interest.)
Turning to `C[C@@H]1CN([C@@H](C)CO)C(=O)c2c(c3ccccc3n2C)-c2ccccc2CO[C@H]1CN(C)C(=O)Nc1ccc2c(c1)OCO2`, the max activity was -5.95% [at 1.1 µM]. Consider `C[C@@H]1CN([C@H](C)CO)C(=O)Cc2cc(NC(=O)C3CCCCC3)ccc2O[C@H]1CN(C)C(=O)Nc1ccc2c(c1)OCO2`, for which the max activity was 7.16% [at 1.1 µM].

Consider `C[C@H]1CN([C@@H](C)CO)C(=O)Cc2cc(NC(=O)C3CCCCC3)ccc2O[C@@H]1CN(C)C(=O)Nc1ccc2c(c1)OCO2`, for which the max activity is -4.16% [at 2.1 µM]. As for `C[C@H]1CN([C@@H](C)CO)C(=O)c2cccc(NS(=O)(=O)c3ccccc3)c2O[C@@H]1CN(C)C(=O)Nc1ccc2c(c1)OCO2`, the max activity was -33.5% [at 30 µM]. In the case of `COc1ccc2nc(N(CCN(C)C)C(=O)c3ccc4ncsc4c3)sc2c1` it was 43.3% [at 8 µM].

`C[C@H]1CN([C@@H](C)CO)C(=O)c2cccc(NS(=O)(=O)c3ccccc3)c2O[C@H]1CN(C)C(=O)Nc1ccc2c(c1)OCO2`: the max activity is -6.71%. As for `COc1ccc(N(CC(=O)Nc2ccccc2C(N)=O)S(=O)(=O)c2ccc(C)c([N+](=O)[O-])c2)cc1`, the figure is 17% [at 16 µM]; as for `COc1ccc(NC(=O)N(C)C[C@H]2OCCCC[C@@H](C)Oc3ccc(NC(=O)Nc4ccc5c(c4)OCO5)cc3C(=O)N([C@H](C)CO)C[C@@H]2C)cc1`, 12.1% [at 8 µM]. `CCOc1ccc2nc(Cl)c(C3CC(c4ccco4)=NN3S(=O)(=O)c3ccccc3)cc2c1` (stereo not given): the max activity was 9.03% [at 1 µM]. Consider `COC(=O)[C@H]1C[C@@]2(O)CN(S(=O)(=O)c3ccc(C)cc3)C[C@@]2(OC(=O)NCC2CCCCC2)C[C@H]1C(=O)OC`, for which the max activity is 29.2%. As for `CC1CCN(c2nc3ccc(C(=O)NCCCN4CCCCC4C)cc3s2)CC1` (stereo not given), the max activity was -33.5% [at 16 µM]. In the case of `C[C@@H]1CN([C@H](C)CO)C(=O)c2cc(NC(=O)Nc3ccc4c(c3)OCO4)ccc2O[C@@H](C)CCCCO[C@H]1CN(C)S(=O)(=O)c1cn(C)cn1`, the max activity was 5.01% [at 1 µM]. Regarding `CSc1cccc(NC(=O)c2[nH]c(C)c(C(C)=O)c2C)c1`, the max activity was 14.1% [at 8 µM]. Consider `CC1=C(C(=O)OCc2ccccc2)C(c2ccc(Br)cc2)NC(=O)N1CCCCCC(=O)O` (stereo not given), for which the max activity was 11.1% [at 16 µM].

`C[C@@H]1CCCCO[C@H](CN(C)C(=O)Nc2cccc3ccccc23)[C@H](C)CN([C@@H](C)CO)C(=O)c2cc(NC(=O)CCC(F)(F)F)ccc2O1`: the max activity was 26.7% [at 1 µM].

As to `COc1ccc(-c2cc(C(=O)Nc3cc(OC)cc(C(=O)Nc4cccc(C(F)(F)F)c4)c3)[nH]n2)cc1`, the max activity was 9.94% [at 4.2 µM]. Regarding `CCOC(=O)COc1c(OC)cc(Cl)cc1C1Nc2ccccc2C(=O)N1c1cccc(C)c1` (stereo not given), the max activity was 28.5%. As for `O=C(Nc1ccc(Cc2ccc(NC(=O)Nc3cccnc3)cc2)cc1)Nc1cccnc1`, the max activity was 25.6% [at 16 µM].

Consider `Cc1ccc(NCC(=O)N/N=C\C(Br)=C\c2ccccc2)cc1`, for which the max activity is 8.26% [at 16 µM]. `CC=Cc1ccc2n(c1=O)C[C@@H]1[C@@H](CO)[C@H](C(=O)Nc3ccc(-c4ccccc4)cc3)N(C)[C@H]21` (mixture of isomers): the max activity is -24.6%.

With `CC=Cc1ccc2n(c1=O)C[C@H]1[C@H](CO)[C@@H](C(=O)Nc3ccc(-c4ccccc4)cc3)N(CC)[C@@H]21` (mixture of isomers), the max activity is 5.58% [at 0.26 µM]. As to `CC(=O)c1ccc(N(C(=O)Cc2c[nH]c3ccccc23)C(C(=O)NC2CCCCC2)c2cccs2)cc1` (stereo not given), the max activity was -9.23%. In the case of `Cc1ccc2c(c1)Sc1ccccc1CC2=O`, the max activity is 16.2%. In the case of `Cn1c(SCc2nc3ccccc3s2)nnc1-c1ccc2c(c1)OCO2` it was 27.7%; in that of `O=C1Nc2ccccc2N=C(c2ccc3c(c2)OCO3)C1N(CCc1ccccc1)C(=O)CSc1ncccn1` (stereo not given), -16.9%; in that of `C[C@@H]1CN([C@@H](C)CO)C(=O)c2cc(NC(=O)Nc3ccc4c(c3)OCO4)ccc2O[C@@H](C)CCCCO[C@H]1CN(C)Cc1ccncc1`, -10.2% [at 0.5 µM]. Take `Cc1ccc2nc(NC(=O)CCNS(=O)(=O)c3cccs3)sc2c1`: the max activity is 37.2%. In the case of `CNC[C@@H]1OCCCC[C@H](C)Oc2ccc(NS(=O)(=O)c3ccc(C)cc3)cc2C(=O)N([C@H](C)CO)C[C@H]1C` it was -8.01% [at 1.1 µM]; in that of `O=C1NC(Cc2ccc(O)cc2)c2nc3ccc(Br)cc3c(=O)n2-c2cc3ccccc3cc21` (stereo not given), 6.63% [at 8 µM]; in that of `C[C@@H]1CCCCO[C@@H](CN(C)Cc2ccncc2)[C@H](C)CN([C@@H](C)CO)C(=O)c2cc(NC(=O)Nc3ccc4c(c3)OCO4)ccc2O1`, -10.3% [at 0.5 µM]. `Cc1ccc(NC(=O)c2ccccc2F)c(NC(=O)c2ccccc2F)c1`: the max activity is 39.1% [at 16 µM]. Regarding `C[C@@H]1CN([C@H](C)CO)C(=O)c2cccc(NC(=O)Nc3ccc4c(c3)OCO4)c2O[C@H]1CN(C)S(=O)(=O)c1cccs1`, the max activity was 36.7% [at 1 µM].

Regarding `CN(CC(=O)Nc1ccc(Cl)c(S(=O)(=O)N(C)C)c1)Cc1ccccc1`, the max activity is 16.8% [at 1 µM]. Consider `CN1C(=O)c2cc(NC(=O)c3ccc(C#N)cc3)ccc2OC[C@H]2O[C@@H](CC(=O)NC3Cc4ccccc4C3)CC[C@@H]21`, for which the max activity is -7.14%. Consider `Cc1c(CC(C)C)nc(N)c(C#N)c1-c1ccccc1`, for which the max activity was 8.97% [at 16 µM]. `CCc1ccc(C(=O)CN2C(=O)NC3(CCCCCC3)C2=O)cc1`: the max activity is 32.8%. Regarding `CC1CC(C)(C)CC2(C1)NC(=O)N(CC(=O)OCC(=O)Nc1cc(S(=O)(=O)N3CCCCC3)ccc1Cl)C2=O` (stereo not given), the max activity was 16.1% [at 0.5 µM]. In the case of `COc1ccc(C(=O)N2CCN(c3ccc(C(C)=O)cc3)CC2)cc1S(=O)(=O)N1CCCC1` it was 26.7% [at 2.1 µM].

Regarding `COc1ccc(CCNC(=O)CSc2nc3ccsc3c(=O)n2Cc2ccccn2)cc1OC`, the max activity is 23.9%. With `Cc1ccc(S(=O)(=O)Nc2cccc3c2O[C@@H](CN(C)C(=O)Nc2ccc4c(c2)OCO4)[C@@H](C)CN([C@@H](C)CO)C3=O)cc1`, the max activity was -17.3%. Take `CC(=O)N(C)c1ccc(NCc2cc(=O)oc3cc(C)c(O)cc23)cc1`: the max activity is 19.2%. In the case of `COc1ccc2cc(C(=O)c3ccccc3)c(=O)oc2c1` it was 32.6% [at 4.2 µM]. For the molecule `C[C@@H]1CN([C@@H](C)CO)C(=O)c2cc(NC(=O)Nc3ccc4c(c3)OCO4)ccc2O[C@@H](C)CCCCO[C@@H]1CN(C)S(=O)(=O)c1cn(C)cn1`, the max activity is -11% [at 0.5 µM]. As to `CC1CCN(c2ccc3c(c2)S(=O)(=O)c2cccc(C(=O)NCc4ccc(F)cc4)c2C3=O)CC1`, the max activity is 27.9%. As to `Cc1ccc(S(=O)(=O)N(C)C[C@H]2OCCCC[C@H](C)Oc3ccc(NC(=O)Nc4ccc5c(c4)OCO5)cc3C(=O)N([C@H](C)CO)C[C@H]2C)cc1`, the max activity is 10.8% [at 16 µM]. As for `CN(C)c1ccc(C(=O)Nc2cccc(S(=O)(=O)N3CCCC3)c2)cc1`, the figure is 25% [at 16 µM]; as for `Cc1ccc(S(=O)(=O)Nc2cccc3c2O[C@H](CN(C)C(=O)Nc2ccc4c(c2)OCO4)[C@H](C)CN([C@H](C)CO)C3=O)cc1`, -21.3%.

With `CCC(SC1=Nc2ccccc2C2=NC(CC(C)C)C(=O)N12)C(=O)Nc1ccc2c(c1)OCO2` (stereo not given), the max activity was -19.3%. With `C[C@H](CO)N1C[C@H](C)[C@@H](CN(C)C(=O)Nc2ccc3c(c2)OCO3)OCCCC[C@H](C)Oc2ccc(NC(=O)c3ccncc3)cc2C1=O`, the max activity is -9% [at 0.26 µM]. As for `C[C@H]1CN([C@@H](C)CO)C(=O)Cc2cc(NC(=O)Nc3ccc4c(c3)OCO4)ccc2O[C@H]1CN(C)Cc1ccccc1`, the figure is 12.3% [at 8 µM]; as for `C[C@H]1CN([C@@H](C)CO)C(=O)Cc2cc(NC(=O)Nc3ccc4c(c3)OCO4)ccc2O[C@@H]1CN(C)Cc1ccccc1`, -4.95% [at 2.1 µM]. In the case of `CCn1c(=N)n(CC(=O)c2ccc(Br)s2)c2ccccc21` it was 15.9%. As for `CN(C)c1ccc(-c2nnn(Cc3ccccc3Br)n2)cc1`, the figure is -12.5%; as for `CCOC(=O)c1cc(-c2sc(NC(=O)c3ccccc3)nc2C)n(-c2ccc(Br)cc2)n1`, 24%; as for `O=C(c1ccc2ccccc2c1O)N1CCCCC1`, -23.4%. Consider `C[C@@H]1CN([C@@H](C)CO)C(=O)c2cc(NS(=O)(=O)c3ccc(F)cc3)ccc2O[C@H]1CN(C)C(=O)Nc1ccc2c(c1)OCO2`, for which the max activity is -5.95% [at 0.5 µM]. Regarding `Cc1ccc(S(=O)(=O)NCc2ccccc2)cc1C(=O)NC1CCC(C)CC1` (stereo not given), the max activity was 29.1% [at 4.2 µM]. `CN(C)Cc1c(C(=O)N/N=C/c2ccccc2OCc2c(F)cccc2Cl)nnn1-c1nonc1N`: the max activity was 19.7% [at 4.2 µM]. Turning to `C[C@H](CO)N1C[C@H](C)[C@@H](CN(C)S(=O)(=O)c2cn(C)cn2)OCCCC[C@H](C)Oc2ccc(NC(=O)Nc3ccc4c(c3)OCO4)cc2C1=O`, the max activity is 18.2%.

As for `C[C@H]1CCCCO[C@@H](CN(C)C(=O)Nc2ccccc2)[C@@H](C)CN([C@@H](C)CO)C(=O)c2cc(NC(=O)Nc3ccc4c(c3)OCO4)ccc2O1`, the max activity was 11.1% [at 4.2 µM].
